Measurements taken from PubChem BioAssay AID1159580 (chemical genetic matrix, 2015).
Hit rate of the full screen: of about 5,500 compounds, about 2,000 (36%) were called active. Another 18% or so got no clear call; they are omitted. Cut-off read from the data, not from the text of the source: active = normalized growth mostly below about 0.91 (no sharp cut-off); inconclusive = no clear call, values can overlap the other calls; inactive = mostly above about 0.92. The list shows a part of the results.

Test: chemical genetic growth profiling, strain panel (AID 1159580);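 note: tested at 20 µM; growth read once vehicle control cultures reached saturation at 30 °C; 1 = growth at the plate median or of vehicle wells; lower values mean less growth of the strain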
Conditions: growth OD

Measured: normalized growth

COc1c2occc2cc2ccc(=O)oc12
active: S. cerevisiae deletion strains, locus YKR001C, strain vps1, active compounds read low 0.863 | S. cerevisiae deletion strains, locus YLL001W, strain dnm1, active compounds read low 0.874 | S. cerevisiae deletion strains, locus YLR221C, strain rsa3, active compounds read low 0.891 | S. cerevisiae deletion strains, locus YLR320W, strain mms22, active compounds read low 0.833 | S. cerevisiae deletion strains, locus YML032C, strain rad52, active compounds read low 0.876 | S. cerevisiae deletion strains, locus YML120C, strain ndi1, active compounds read low 0.866 | S. cerevisiae deletion strains, locus YNL209W, strain ssb2, active compounds read low 0.923 | S. cerevisiae deletion strains, locus YNL307C, strain MCK1, active compounds read low 0.88 | S. cerevisiae deletion strains, locus YNL322C, strain KRE1 (second series), active compounds read low 0.763 | S. cerevisiae deletion strains, locus YOR106W, strain vam3, active compounds read low 0.701 | S. cerevisiae deletion strains, locus YOR184W, strain ser1, active compounds read low 0.859 | S. cerevisiae deletion strains, locus YOR290C, strain snf2, active compounds read low 0.856
inactive: S. cerevisiae deletion strains, locus YJR075W, strain HOC1, active compounds read low 0.976 | S. cerevisiae deletion strains, locus YKL009W, strain mrt4, active compounds read low 0.909 | S. cerevisiae deletion strains, locus YKL068W, active compounds read low 0.996 | S. cerevisiae deletion strains, locus YKL085W, strain MDH1 (second series), active compounds read low 1 | S. cerevisiae deletion strains, locus YKL085W, strain MDH1, active compounds read low 1 | S. cerevisiae deletion strains, locus YKL160W, strain elf1, active compounds read low 0.948 | S. cerevisiae deletion strains, locus YKL190W, strain CNB1, active compounds read low 0.979 | S. cerevisiae deletion strains, locus YKR026C, strain gcn3, active compounds read low 0.983 | S. cerevisiae deletion strains, locus YKR091W, strain srl3, active compounds read low 0.982 | S. cerevisiae deletion strains, locus YLL026W, active compounds read low 0.973 | S. cerevisiae deletion strains, locus YLL041C, strain sdh2, active compounds read low 0.981 | S. cerevisiae deletion strains, locus YLR027C, strain aat2, active compounds read low 0.952 | S. cerevisiae deletion strains, locus YLR039C, strain RIC1, active compounds read low 0.851 | S. cerevisiae deletion strains, locus YLR058C, strain SHM2, active compounds read low 0.988 | S. cerevisiae deletion strains, locus YLR102C, strain apc9, active compounds read low 0.986 | S. cerevisiae deletion strains, locus YLR113W, strain HOG1, active compounds read low 1.08 | S. cerevisiae deletion strains, locus YLR258W, strain gsy2, active compounds read low 0.945 | S. cerevisiae deletion strains, locus YLR262C, strain YPT6 (second series), active compounds read low 0.955 | S. cerevisiae deletion strains, locus YLR262C, strain YPT6, active compounds read low 0.91 | S. cerevisiae deletion strains, locus YLR268W, strain sec22, active compounds read low 0.93 | S. cerevisiae deletion strains, locus YLR330W, strain CHS5, active compounds read low 0.991 | S. cerevisiae deletion strains, locus YLR342W, strain FKS1 (second series), active compounds read low 0.971 | S. cerevisiae deletion strains, locus YLR342W, strain FKS1, active compounds read low 0.965 | S. cerevisiae deletion strains, locus YLR357W, strain rsc2, active compounds read low 1.01 | S. cerevisiae deletion strains, locus YLR370C, strain arc18, active compounds read low 0.914 | S. cerevisiae deletion strains, locus YLR371W, strain rom2, active compounds read low 0.969 | S. cerevisiae deletion strains, locus YLR384C, strain iki3, active compounds read low 0.963 | S. cerevisiae deletion strains, locus YLR418C, strain cdc73, active compounds read low 0.95 | S. cerevisiae deletion strains, locus YML016C, strain PPZ1, active compounds read low 0.987 | S. cerevisiae deletion strains, locus YML124C, strain tub3, active compounds read low 0.996 | S. cerevisiae deletion strains, locus YMR058W, strain fet3, active compounds read low 0.927 | S. cerevisiae deletion strains, locus YMR078C, strain ctf18, active compounds read low 0.974 | S. cerevisiae deletion strains, locus YMR125W, strain sto1, active compounds read low 1.01 | S. cerevisiae deletion strains, locus YMR129W, active compounds read low 0.99 | S. cerevisiae deletion strains, locus YMR205C, strain PFK2, active compounds read low 0.941 | S. cerevisiae deletion strains, locus YMR223W, strain ubp8, active compounds read low 0.924 | S. cerevisiae deletion strains, locus YMR231W, strain pep5, active compounds read low 0.989 | S. cerevisiae deletion strains, locus YMR263W, strain SAP30, active compounds read low 0.942 | S. cerevisiae deletion strains, locus YMR307W, strain GAS1, active compounds read low 0.949 | S. cerevisiae deletion strains, locus YNL067W, strain RPL9B, active compounds read low 0.939 | S. cerevisiae deletion strains, locus YNL071W, strain lat1, active compounds read low 0.947 | S. cerevisiae deletion strains, locus YNL128W, strain TEP1, active compounds read low 0.962 | S. cerevisiae deletion strains, locus YNL153C, strain GIM3, active compounds read low 0.983 | S. cerevisiae deletion strains, locus YNL183C, strain NPR1, active compounds read low 0.971 | S. cerevisiae deletion strains, locus YNL233W, strain BNI4, active compounds read low 0.944 | S. cerevisiae deletion strains, locus YNL248C, strain rpa49, active compounds read low 0.901 | S. cerevisiae deletion strains, locus YNL250W, strain rad50, active compounds read low 0.968 | S. cerevisiae deletion strains, locus YNL271C, strain bni1, active compounds read low 0.983 | S. cerevisiae deletion strains, locus YNL298W, strain CLA4, active compounds read low 0.933 | S. cerevisiae deletion strains, locus YNL322C, strain KRE1, active compounds read low 1 | S. cerevisiae deletion strains, locus YNR049C, strain mso1, active compounds read low 0.962 | S. cerevisiae deletion strains, locus YNR052C, strain pop2, active compounds read low 0.978 | S. cerevisiae deletion strains, locus YOL006C, strain TOP1, active compounds read low 0.79 | S. cerevisiae deletion strains, locus YOL012C, strain htz1 0.845 | S. cerevisiae deletion strains, locus YOL147C, strain pex11, active compounds read low 0.982 | S. cerevisiae deletion strains, locus YOR001W, strain rrp6, active compounds read low 0.958 | S. cerevisiae deletion strains, locus YOR061W, strain CKA2, active compounds read low 0.99 | S. cerevisiae deletion strains, locus YOR069W, strain VPS5, active compounds read low 0.991 | S. cerevisiae deletion strains, locus YOR070C, strain gyp1, active compounds read low 0.956 | S. cerevisiae deletion strains, locus YOR080W, strain dia2, active compounds read low 0.95 | S. cerevisiae deletion strains, locus YOR083W, strain WHI5, active compounds read low 0.914 | S. cerevisiae deletion strains, locus YOR136W, strain idh2, active compounds read low 0.974 | S. cerevisiae deletion strains, locus YOR144C, strain elg1, active compounds read low 0.97 | S. cerevisiae deletion strains, locus YOR231W, strain MKK1, active compounds read low 1.01 | S. cerevisiae deletion strains, locus YOR265W, strain rbl2, active compounds read low 0.963 | S. cerevisiae deletion strains, locus YOR270C, strain vph1, active compounds read low 0.83 | S. cerevisiae deletion strains, locus YOR316C, strain cot1, active compounds read low 1 | S. cerevisiae deletion strains, locus YPL051W, strain arl3, active compounds read low 0.939 | S. cerevisiae deletion strains, locus YPL055C, strain LGE1, active compounds read low 0.938 | S. cerevisiae deletion strains, locus YPL078C, strain atp4, active compounds read low 0.964 | S. cerevisiae deletion strains, locus YPL106C, strain sse1, active compounds read low 0.899 | S. cerevisiae deletion strains, locus YPL240C, strain hsp82, active compounds read low 0.965 | S. cerevisiae deletion strains, locus YPL241C, strain CIN2, active compounds read low 0.959 | S. cerevisiae deletion strains, locus YPL256C, strain CLN2, active compounds read low 1.1 | S. cerevisiae deletion strains, locus YPR119W, strain clb2, active compounds read low 0.998 | S. cerevisiae deletion strains, locus YPR141C, strain kar3, active compounds read low 1.02 | S. cerevisiae deletion strains, locus YPR163C, strain tif3, active compounds read low 0.983 | S. cerevisiae deletion strains, locus YPR167C, strain met16, active compounds read low 1.01 | S. cerevisiae deletion strains, strain wtn01, active compounds read low 0.966 | S. cerevisiae strains, strain wild type, active compounds read low 1
